Assay results reported in PubChem BioAssay AID463193 (University of Pittsburgh Molecular Library Screening Center, 2010).
The whole screen tested about 190,000 compounds, of which about 1,900 (1%) were called active.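 Rule for the calls: active = percentage of spot-positive cells more than 3 SD above its plate mean, without a fluorescence outlier flag or 80% toxicity; inconclusive = no clear call, values can overlap the other calls; inactive = the rest.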 The entries come from a sample that favours actives as a whole.

Experiment: GFP-LC3 puncta formation changes – imaging, high-content, MEF GFP-LC3, primary screen (AID 463193);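 for % cells with GFP-LC3 spots: spot-positive cell cutoff set from DMSO-treated cells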;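 for toxicity: cell loss after 18 h compound exposure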
Conditions: autophagy, at 10 µM; % cells with GFP-LC3 spots: stronger effect = higher value; toxicity: measured here: cell loss, nuclei count

SMILES	% cells with GFP-LC3 spots	toxicity [%]
CCc1cccc(NC(=O)CCC(=O)O)c1	4.04% (inactive)	8.61
CC(=O)NC1=NN(C(C)=O)C(C)(CCS(=O)(=O)c2ccc(Cl)c(Cl)c2)S1 (stereo unspecified)	9.23% (inactive)	11.3
CN(C)c1ccc(-n2cccc2/C=N/n2cnnc2)cc1	4.65% (inactive)	-2.02
O=C(CCCN1C(=O)/C(=C/c2ccccc2)SC1=S)Nc1ccc(O)cc1	5.17% (inactive)	20.5
Cc1cc(C)c2c(n1)nn1c(-n3ccnc3)cc(C)nc21	2.18% (inactive)	8.53
CC1Cc2ccccc2N1C1=CC(=O)CC(C)(C)C1 (stereo unspecified)	2.88% (inactive)	3.93
COc1ccc(-c2nc(N)sc2C2(O)C(=O)Nc3c(Br)cc(F)cc32)cc1OC (stereo unspecified)	1.66% (inactive)	-1.9
CN(C)S(=O)(=O)c1ccc2oc(SCC(=O)Nc3ccccc3F)nc2c1	0.884% (inactive)	-4.66
COC(=O)c1nc2n(n1)C(c1ccc([N+](=O)[O-])cc1)C(C(=O)Nc1ccc(Cl)cc1)=C(C)N2 (stereo unspecified)	5.34% (inactive)	-5.39
COC(=O)COc1ccc(C2NC(=O)NC(C)=C2C(=O)NCc2ccccc2)cc1OC (stereo unspecified)	0.797% (inactive)	20.4
CCNC(=O)COC(=O)/C=C/c1c(C)nn(Cc2cccc(OC)c2)c1Cl	10.7% (inactive)	15.5
CNc1nccc(-c2ccc(Cl)cc2)c1C#N	0.668% (inactive)	-6.73
Cc1occc1C(=O)N1CCCc2ccccc21	12.6% (inactive)	-3.33
CCN1C(=O)/C(=C2/Sc3ccc(OC)cc3N2C)SC1=Nc1ccc(C)cc1	24.8% (active)	-15
CCc1nc(Nc2ccc3nccnc3c2)c2oc3ccccc3c2n1	19% (active)	-4.67
Nc1ccc(Nc2ccccc2)cc1	3.14% (inactive)	23.3
O=C(CCN1C(=O)C2C3C=CC(C3)C2C1=O)Oc1ccc2ccccc2c1 (stereo unspecified)	11.3% (inactive)	19.4
C=CCOc1c(Br)cc(/C=N\n2nnnc2N)cc1OC	6.77% (inactive)	29
COc1ccc(-c2[nH]ncc2CN(C)Cc2cccnc2)c(F)c1	3.28% (inactive)	15.9
O=C(c1ccc(F)cc1)n1cc(C(=S)N2CCOCC2)c2ccccc21	8.35% (inactive)	-13.5
CCc1ccc2c(c1)C1(NN=C(c3ccccc3)S1)C(=O)N2 (stereo unspecified)	24.9% (active)	40.3
CC1=NN(C(=O)CCCc2ccccc2)C(O)(C(F)(F)F)C1 (stereo unspecified)	4.12% (active)	3.92
CN1CCN(CC(=O)Nc2sc3c(c2C#N)CCC(C(C)(C)C)C3)CC1 (stereo unspecified)	41.9% (active)	29.1
